Bioassay records: PubChem, NMMLSC
Most compounds without a hit are left out; they make up all but 2.5% or so of the library.
MEKK2 WT-MEK5 = modulators of MEK5 binding to wildtype MEKK2, primary screen, biochemical, multiplex bead flow cytometry, Alexa488-MEK5; 1.1% of 290,000 active; binding response (% of control), % at 10 µM; Alexa488-MEK5 binding to MEKK2 WT; actives lie on both sides; in the data active means binding response below about 67% or above about 130%
MEKK3 PB1 HTS = modulators of MEKK3-MEK5 PB1 binding, primary screen, biochemical, wildtype MEKK3, multiplex bead flow cytometry, Alexa488-MEK5 | Mitogen-activated protein kinase kinase kinase 3 (Homo sapiens), Q99759 | bead-based flow cytometry, Alexa488-MEK5 binding to MEKK3; actives lie on both sides; 0 = blocked by unlabeled MEK5, 100 = vehicle | binding response (% of control), % at 10 µM | 1.4% of 290,000 active;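 active means binding response more than 3 SD above or below the average of its plate-row segment, actives on both sides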;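 further: Alexa488 bead fluorescence after subtracting the streptavidin-only scavenger bead signal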
GRK2 inh = compounds blocking aptamer binding on GRK2 – biochemical, human GRK2, bead flow cytometry, HTS, primary screen. Beta-adrenergic receptor kinase 1 (Homo sapiens), P25098. FAM-aptamer displacement from GRK2. inhibition of aptamer binding, % at 10 µM. 0.59% of 330,000 active. AID 488847, 2010;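 active means inhibition of aptamer binding above 40%, roughly 3 SD of noise, on plates passing a quality check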;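 further: median bead fluorescence of bound FAM aptamer so fluorescent compounds give negative values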
Target sequence (P25098 whole entry, looked up): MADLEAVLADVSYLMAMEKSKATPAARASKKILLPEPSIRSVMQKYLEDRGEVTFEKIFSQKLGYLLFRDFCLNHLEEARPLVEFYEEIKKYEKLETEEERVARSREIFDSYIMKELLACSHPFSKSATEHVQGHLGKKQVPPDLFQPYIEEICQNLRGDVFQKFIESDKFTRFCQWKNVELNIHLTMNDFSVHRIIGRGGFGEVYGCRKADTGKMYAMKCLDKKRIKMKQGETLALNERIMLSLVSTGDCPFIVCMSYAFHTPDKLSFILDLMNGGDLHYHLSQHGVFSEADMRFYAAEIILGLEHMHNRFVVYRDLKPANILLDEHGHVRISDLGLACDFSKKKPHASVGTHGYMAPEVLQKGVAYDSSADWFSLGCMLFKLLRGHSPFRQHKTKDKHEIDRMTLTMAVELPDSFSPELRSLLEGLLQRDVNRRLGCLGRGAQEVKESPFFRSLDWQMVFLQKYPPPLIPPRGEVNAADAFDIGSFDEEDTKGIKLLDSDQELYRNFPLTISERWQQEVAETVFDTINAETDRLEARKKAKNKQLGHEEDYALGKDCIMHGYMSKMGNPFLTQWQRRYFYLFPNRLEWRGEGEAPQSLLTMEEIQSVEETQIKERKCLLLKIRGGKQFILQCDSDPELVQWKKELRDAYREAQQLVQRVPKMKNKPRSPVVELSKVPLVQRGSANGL
MEKK2 mut-MEK5 = MEK5 binding signal on mutant MEKK2 PB1, primary screen, biochemical, multiplex bead flow cytometry, Alexa488-MEK5; Alexa488-MEK5 binding to MEKK2 mutant; percent response, % at 10 µM; 0.35% of 290,000 active; in the data active means percent response above about 24%, passing the limit was not always enough
GRK2 inh confirm = GRK2 aptamer-displacing inhibitors, retest, confirmation, biochemical, cherry pick 1, bead flow cytometry; bead-bound GRK2, FAM-aptamer displacement; shares compounds with GRK2 inh; aptamer displacement, % at 10 µM; 4% of 2,000 active;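 active means aptamer displacement above 40%, near three times the noise of non-fluorescent compounds, on plates passing quality checks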;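 further: negative values mostly reflect intrinsic compound fluorescence rather than true enhancement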
FAM quench CP1 = counter-screen for GRK2 aptamer inhibitors: fluorescent aptamer quenchers; shares compounds with GRK2 inh; Carboxyfluorescein RNA aptamer on beads, flow cytometry quenching; active compounds read low; 2,000 tested, under 10 active; fluorescence response (% of DMSO), % at 10 µM;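 active means compounds that quench the bead-bound fluorescent RNA probe, cutting fluorescence to under half of the solvent control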;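 further: counterscreen run without GRK2 so only probe quenching by compound is measured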
GRK2 CP2 = GRK2 aptamer-displacing inhibitors, hit retest, confirmation, biochemical, cherry pick 2, bead flow cytometry. 360 tested, under 10 active. AID 504782, 2011. inhibition of aptamer binding, % at 10 µM. shares compounds with GRK2 inh. bead-bound GRK2, FAM-aptamer displacement;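 active means inhibition of aptamer binding above 40%, about triple the noise seen with nonglowing compounds, on plates passing quality control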;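 further: negative values mostly come from compounds that fluoresce themselves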
FAM quench CP2 = quenches fluorescent RNA aptamer, GRK2 hit artifact. shares compounds with GRK2 inh. carboxyfluorescein RNA aptamer beads, flow cytometry quenching; active compounds read low. fluorescence response vs DMSO, % at 10 µM. 360 tested, under 10 active. AID 588494;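 active means response vs DMSO under 50%, meaning signal dropped by over half, treated as fluorescence quencher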;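 further: labelled aptamer on streptavidin beads without GRK2 as a quench counter-screen; 100% = bead fluorescence of DMSO wells and lower means quenching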
The depositor's hits bear a star; · = no result shown.

SMILES | MEKK2 WT-MEK5 | MEKK3 PB1 HTS | GRK2 inh | MEKK2 mut-MEK5 | GRK2 inh confirm | FAM quench CP1 | others
Cc1cccc(NC(=O)CSc2n[nH]c(-c3cccnc3)n2)c1 | 98 | 97 | 0 | 2 | · | ·
C=CCn1c(SCC(=O)NNC(=O)Nc2ccc(C)cc2)nnc1-c1ccccc1 | 101 | 105 | 0 | 5 | · | ·
Cc1ccc(OCC(=O)Nc2ccccc2Sc2ccccc2)c([N+](=O)[O-])n1 | 104 | 104 | 0 | -1 | · | ·
COc1cc(CNc2ccc3[nH]c(=O)[nH]c3c2)cc(Br)c1OCc1ccc(F)cc1 | 107 | 109 | 2 | 5 | · | ·
Nc1c(C(=O)NCc2cccs2)nnn1CC(=O)Nc1cccc(Cl)c1 | 85 | 103 | 42* | -6 | · | · | GRK2 CP2=2;FAM quench CP2=97
CCOc1cc(N2CCOCC2)c(OCC)cc1NC(=O)Cc1ccccc1OC | 94 | 87 | 2 | 1 | · | ·
CCOc1ccc(Cl)cc1CSc1n[nH]c(CC)n1 | 101 | 99 | 61* | 5 | -14 | 101
O=C(COC(=O)COc1ccccc1[N+](=O)[O-])NCc1ccc2c(c1)OCO2 | · | · | 43* | · | 2 | 96
CCOC(=O)N1CCN(C(=O)CCC(=O)N2CCOc3ccc(C)cc32)CC1 | 99 | 95 | 93* | -3 | -2 | 98
COc1cc(NS(=O)(=O)c2ccc3c(c2)C(C)(C)C(=O)N3C)cc(OC)c1 | 102 | 102 | 44* | -1 | 4 | 99
O=C(O)c1ccc(/C=C2\SC(=S)N(NC(=O)c3ccccc3[N+](=O)[O-])C2=O)cc1 | 111 | 110 | 47* | 0 | 1 | 101
CC1(C)NC(=O)N(CC(O)CN2C(=O)CCC2=O)C1=O (stereo not drawn) | 100 | 99 | 3 | -1 | · | ·
COc1ccccc1N1CCN(C(=O)CSc2nc3ccccc3[nH]2)CC1 | 110 | 108 | 96* | 6 | -28 | 103
COc1ccc(CN(C)C(=O)c2ccc(NC(=O)CC3SC(N4CCCC4)=NC3=O)cc2)c(OC)c1 (stereo not drawn) | · | · | 54* | · | 0 | 96
Cc1ccccc1CCN(CC(=O)NCc1ccc(F)cc1)C(=O)c1csnn1 | 100 | 102 | 70* | -1 | 1 | 99
CC1CCCCC1NC(=O)COC(=O)/C=C/c1ccc2c(c1)OCO2 (stereo not drawn) | 97 | 102 | 4 | 1 | · | ·
COCCCNC(=O)CNC(=O)c1nn(-c2ccc(OC)cc2OC)c(=O)c2ccccc12 | 102 | 104 | 4 | 1 | -2 | 104
CC(=O)N(c1ccc(N(C(C)=O)S(=O)(=O)c2cccs2)cc1)S(=O)(=O)c1cccs1 | 86 | 81 | 53* | -7 | -2 | 100
CCc1[nH]nc2c1C(c1cccnc1)C(C#N)=C(N)O2 (stereo not drawn) | 104 | 102 | 0 | 4 | · | ·
O=C(c1ccc(=O)oc1)N1CCCc2ccccc21 | 103 | 106 | 42* | 5 | 7 | 106
CC(C)C(=O)NNC(=O)CSc1ncnc2c1cnn2-c1ccccc1Cl | 106 | 103 | 0 | 2 | · | ·
COc1ccc(NC(=O)c2ccccc2NC(=O)c2ccccc2)cc1 | 100 | 102 | 41* | -1 | · | · | GRK2 CP2=-22;FAM quench CP2=97
Cc1ccc2c(CN3CCCCC3C)cc(=O)oc2c1 (stereo not drawn) | 96 | 95 | 0 | -2 | · | ·
C(=N/n1c2ccccc2c2ccccc21)/c1ccco1 | 103 | 102 | 96* | -2 | -1 | 101
Cc1c(NC(=O)c2ccco2)cccc1-c1nc2cccnc2s1 | 102 | 107 | 46* | 10 | -1 | 98
SMILES | MEKK2 WT-MEK5 | MEKK3 PB1 HTS | GRK2 inh | MEKK2 mut-MEK5 | GRK2 inh confirm | FAM quench CP1 | others
CCc1ccc(OCc2cnc(Cl)s2)cc1 | 110 | 108 | 1 | 1 | · | ·
Cc1cc(N2CCN(C)CC2)nc2ccc(NC(=O)CCC(=O)NCCCOC(C)C)cc12 | 109 | 103 | 93* | 6 | 0 | 100
COC(=O)C1=C(SC)N(c2ccc(OC)cc2)C(c2ccccc2)CC1=O (stereo not drawn) | 109 | 106 | 1 | 3 | · | ·
CCCNC(=O)c1ccc(N2CCC3(CC2)CC(c2ccccc2)=NO3)c([N+](=O)[O-])c1 | 97 | 101 | 1 | -5 | · | ·
Cc1nn(-c2ccc(F)cc2)c(Cl)c1/C=C(\CC(=O)O)c1nc2ccccc2s1 | 105 | 98 | 2 | 6 | 2 | 98
CN(C)c1ccc(/C=N/n2c(-c3ccccc3Br)n[nH]c2=S)cc1 | 100 | 94 | · | -14 | · | ·
CCOc1ccc2nc(NS(=O)(=O)c3ccc4c(c3)n(C)c(=O)n4C)sc2c1 | · | · | 61* | · | -4 | 95
O=C(C[n+]1ccccc1)Nc1c(Cl)cc(Cl)cc1Cl | 86 | 86 | 2 | -14 | · | ·
Fc1ccc(CN2CCSCC2)cc1F | 109 | 105 | 0 | 10 | · | ·
O=S(=O)(c1cccc2cccnc12)N(CCO)CCO | 113 | 110 | 1 | 4 | · | ·
CCN(CCCNC(=O)CN(C)S(=O)(=O)c1cccc2nsnc12)c1cccc(C)c1 | 112 | 107 | 0 | 13 | · | ·
CC1Sc2ccc(S(=O)(=O)CCC(=O)NCc3ccc(Cl)cc3)cc2NC1=O (stereo not drawn) | 100 | 99 | 48* | -1 | 2 | 103 | GRK2 CP2=31;FAM quench CP2=98
O=C(NC1CCCCC1)c1cc(S(=O)(=O)N2CCCCC2)ccc1N1CCOCC1 | · | · | 42* | · | -2 | 102
O=C(C[n+]1cc(-c2ccc(F)cc2)n2c1CCC2)Nc1nc(-c2ccc(F)cc2)cs1 | 134 | 127 | 0 | 2 | · | ·
Cn1cc(C(=O)OCC2CCN(CCNS(C)(=O)=O)CC2)c2ccccc21 | 110 | 102 | 0 | 3 | 0 | 96
Cc1occc1-c1nnc(SCc2nc3ccccc3c(=O)n2CC#N)n1C | 94 | 95 | 0 | 2 | · | ·
COc1ccc2c(c1)c(C(C)=O)c(C)n2-c1ccccc1OC | · | · | 0 | · | · | ·
Cc1ccc(C)c(NC(=S)NC(=O)c2cncc(Br)c2)c1 | · | · | 79* | · | -2 | 96
Cc1noc(C)c1S(=O)(=O)N1CCC(C(=O)Nc2ccccn2)CC1 | 103 | 104 | 1 | 3 | · | ·
